A selection: hits, their analogues and other compounds. The true share with any hit is near 2%.
PfG6PD inh – PfG6PD (Plasmodium falciparum) enzyme inhibition; inhibition, % at 20 µM; 350,000 compounds, 0.78% hits; PfGluPho enzyme, NADPH resazurin-diaphorase fluorescence;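 active = inhibition reaching at least a set limit at 20 µM in the primary screen, cut at about 59% in these data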
A3G deaminase – APOBEC3G (human) deaminase inhibition. Q9HC16. recombinant A3G, ssDNA deamination FAM/TAMRA fluorescence. inhibition, % at 20 µM. 330,000 compounds, 0.28% hits;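 active = inhibition of at least 40% at 20 µM, with no more than 30% in the related APOBEC3A deaminase screen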
Target sequence (Q9HC16 whole entry, looked up): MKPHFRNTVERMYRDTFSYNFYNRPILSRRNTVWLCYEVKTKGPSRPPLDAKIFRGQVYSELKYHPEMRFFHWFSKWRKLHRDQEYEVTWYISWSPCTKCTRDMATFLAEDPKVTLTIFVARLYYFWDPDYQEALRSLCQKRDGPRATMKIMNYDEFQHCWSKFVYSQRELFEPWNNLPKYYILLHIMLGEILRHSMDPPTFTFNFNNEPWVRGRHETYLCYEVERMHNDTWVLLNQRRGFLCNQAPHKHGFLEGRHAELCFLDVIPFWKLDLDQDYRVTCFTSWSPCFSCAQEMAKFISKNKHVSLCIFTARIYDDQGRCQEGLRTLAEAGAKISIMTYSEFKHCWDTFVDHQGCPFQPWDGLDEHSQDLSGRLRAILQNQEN
Neddyl block – cullin neddylation inhibition; P61081+Q13564; TR-FRET cullin neddylation, biochemical; 360,000 compounds, 0.58% hits; inhibition, % at 25 µM; in the data active = inhibition above about 36%
NPR1 activator – GC-A (human) enzyme activation; P16066; HEK293 GC-A cells, cGMP TR-FRET, EC30 ANP; 0% at EC30 ANP, 100% saturating ANP; activation, % at 10 µM; 370,000 compounds, 0.14% hits; in the data active = activation above about 40%
A3A deaminase – human APOBEC3A DNA deaminase inhibition; recombinant A3A, FAM/TAMRA ssDNA deamination fluorescence; P31941; 330,000 compounds, 0.41% hits; AID 493011; inhibition, % at 20 µM;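 active = at least 40% inhibition at 20 µM here, with at most 30% in a related deaminase screen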
Target sequence (P31941 whole entry, looked up): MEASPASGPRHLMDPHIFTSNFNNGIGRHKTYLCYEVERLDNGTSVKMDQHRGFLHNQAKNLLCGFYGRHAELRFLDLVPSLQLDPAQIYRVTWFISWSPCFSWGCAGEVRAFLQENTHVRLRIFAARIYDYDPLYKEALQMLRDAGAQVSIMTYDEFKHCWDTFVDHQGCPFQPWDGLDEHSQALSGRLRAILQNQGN
NPR2 activator – GC-B (human) receptor activation; activation, % at 10 µM; 370,000 compounds, 0.11% hits; AID 1920062; HEK293-GC-B cells, CNP EC30, cGMP TR-FRET; 0% at EC30 CNP, 100% saturating CNP; P20594;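 active = activation at 10 µM reaching about 35% in either raw or pattern-adjusted values, limit read from the data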
PfGluPho conf – confirmation of Plasmodium falciparum G6PD inhibitors. recombinant PfGluPho, NADPH-diaphorase-resazurin fluorescence. 2,400 compounds, 34% hits. inhibition, % at 20 µM. shares compounds with PfG6PD inh. AID 504753;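 active = inhibition of at least 50% at 20 µM in any single replicate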
Diaphorase 10uM – inhibits diaphorase or oxidizes, flagging false PfG6PD hits; shares compounds with PfG6PD inh; diaphorase-coupled resazurin reduction, fluorescence, NADPH 10 uM; inhibition, % at 20 µM; 820 compounds, 39% hits; AID 504862;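 active = average inhibition reaching 50% or more with the compound at 20 µM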;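 note: resorufin red fluorescence formed as diaphorase reduces resazurin using NADPH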
Diaph ctr 30uM – inhibits diaphorase or oxidizes, flagging false PfG6PD hits; shares compounds with PfG6PD inh; Diaphorase/resazurin coupled assay, resorufin fluorescence, 30 uM NADPH; inhibition, % at 20 µM; 820 compounds, 29% hits; AID 504863;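 active = inhibition averaging 50% or more, tested at 20 µM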
Of the large screens only hits and unclear results are named; the others gave an inactive call (follow-up assays come after a bar, where shown).

N#C/C(=C\c1c(N2CCOCC2)nc2ccccn2c1=O)C(=O)NC1CCS(=O)(=O)C1 (stereo unspecified)	none (not shown: Neddyl block)
O=C(Nc1cccc([N+](=O)[O-])c1)c1ccc2ccccc2c1O	PfG6PD inh 77.6 | PfGluPho conf inactive
Cn1c(SCC(=O)NC(=O)Cc2ccccc2)nnc1-c1ccc(F)cc1	none
CC1(OC(=O)C2CCCC2)C(=O)C=C2C=C(c3ccsc3)N(Cc3ccc4c(c3)OCO4)C=C2C1=O (stereo unspecified)	PfG6PD inh 61 | PfGluPho conf 53 | Diaphorase 10uM inactive | Diaph ctr 30uM inactive
CC(=O)Nc1ccc(NC(=O)C(C)OC(=O)C2CCC2)cc1 (stereo unspecified)	none
Cn1c2ccccc2c(=O)c2cc(C#Cc3ccc(N)cc3)ccc21	PfG6PD inh 79.3 | PfGluPho conf inactive
COc1ccc(/C=C/C(=O)OCC(=O)Nc2nnc(-c3ccccc3)o2)c(OC)c1	none (no result: A3G deaminase, A3A deaminase)
Nn1c(SCC(=O)N2CCOCC2)nnc1-c1cc(-c2ccc(F)cc2)n[nH]1	none (no result: PfG6PD inh, A3G deaminase, Neddyl block, A3A deaminase)
Cc1ccc2[nH]c(O)c(N=Nc3ccccc3[N+](=O)[O-])c2c1	none (no result: A3G deaminase, A3A deaminase)
Cc1ccc(/C=C/C(=O)N2CCN(S(=O)(=O)c3ccc(C)c(C)c3)CC2)o1	PfG6PD inh 62.2 | PfGluPho conf 50.2 | Diaphorase 10uM inactive | Diaph ctr 30uM inactive
O=C(N/N=C/c1c(O)n(-c2ccccc2Cl)c(=O)c2ccccc12)c1cccnc1	none (no result: A3G deaminase, A3A deaminase)
CCOc1ccc2c(c1)n([O-])c1c([n+]2=O)CCCC1	PfG6PD inh 98.6 (no result: A3G deaminase, A3A deaminase) | PfGluPho conf inactive
O=C(NCCc1c[nH]c2ccccc12)OCc1cn(-c2cccc(C(F)(F)F)c2)nn1	none (no result: PfG6PD inh, A3G deaminase, Neddyl block, A3A deaminase)
Cc1cc(-c2n[nH]c(=S)n2-c2ccccc2)nn1C	none
c1ccc2c(c1)ccc1nnc(SCc3ccc4c(c3)OCCO4)n12	none
CCOC(=O)c1nn(-c2ccc(OCC)cc2)c2nc(CC(C)C)c(C#N)c(=O)n12	none (not shown: Neddyl block)
CCOC(=O)c1cnc2c(OC)cccc2c1Nc1ccc2c(c1)OCCO2	PfG6PD inh 68.3 | PfGluPho conf inactive
CCOC(=O)N1CCN(C(=O)Nc2ccc3oc(C)nc3c2)CC1	PfG6PD inh 61.7 (no result: NPR1 activator, NPR2 activator) | PfGluPho conf inactive
O=C(CSCc1ccccc1)N/N=C/c1ccc(OCC(=O)N2CCCCC2)cc1	none (no result: A3G deaminase, A3A deaminase)
CCn1c(=O)n(CC)c2cc(N3CCCC3)c(NC(=O)c3cccc(C)c3)cc21	PfG6PD inh 71 | PfGluPho conf 84 | Diaphorase 10uM inactive | Diaph ctr 30uM inactive
CC1(OC(=O)C2CCCC2)C(=O)C=C2C=C(c3ccsc3)N(CC3CC3)C=C2C1=O (stereo unspecified)	PfG6PD inh 68 | PfGluPho conf 50 | Diaphorase 10uM inactive | Diaph ctr 30uM inactive
CN(Cc1ccccc1)S(=O)(=O)c1nnc(NC(=O)c2ccc(F)cc2)s1	PfG6PD inh 77.9 | PfGluPho conf inactive
c1cncc(CNc2ccc3c(c2)OCO3)c1	PfG6PD inh 67.8 | PfGluPho conf 58.1 | Diaphorase 10uM inactive | Diaph ctr 30uM inactive
Cn1cc([N+](=O)[O-])c(C(=O)Nc2ccc3nc(-c4ccccc4)[nH]c3c2)n1	PfG6PD inh 62.3 | PfGluPho conf inactive
CC1(OC(=O)C2CCCC2)C(=O)C=C2C=C(c3ccsc3)N(CCc3c[nH]c4ccccc34)C=C2C1=O (stereo unspecified)	PfG6PD inh 78 (no result: NPR1 activator, NPR2 activator) | PfGluPho conf 66 | Diaphorase 10uM inactive | Diaph ctr 30uM inactive
C[N+]1(CC(=O)OC2CCCCCCCCCCC2)CCCC1	none
COc1ccc(CN(C)S(=O)(=O)c2nnc(NC(=O)c3cccc(C)c3)s2)cc1OC	PfG6PD inh 79.5 | PfGluPho conf 64.1 | Diaphorase 10uM 64.4 | Diaph ctr 30uM inactive
O=C(NNC(=O)c1ccccc1OCc1ccccc1)c1ccccc1O	PfG6PD inh 89.5 | PfGluPho conf 68.6 | Diaphorase 10uM 55.9 | Diaph ctr 30uM 55.9
O=C(N/N=C/c1sc(N2CCOCC2)nc1-c1ccccc1)c1ccccc1F	none (no result: Neddyl block, NPR1 activator, NPR2 activator)
COCC(=O)N(C)[C@H]1C[C@H]2c3[nH]c4c(-c5ccc6c(c5)OCO6)cccc4c3CCN2C(=O)[C@H]1[C@H](C)O	none (no result: PfG6PD inh, A3G deaminase, Neddyl block, A3A deaminase)
CC(=O)C(Sc1nc(N(C)C)nc(N(C)C)n1)C(=O)Nc1ccccc1 (stereo unspecified)	none
COCc1cc(=O)n2[nH]c(C(C)(C)C)cc2n1	PfG6PD inh 61.0 | PfGluPho conf 48.4 | Diaphorase 10uM inactive | Diaph ctr 30uM inactive
O=C(Nc1ccc2nc(-c3ccccc3)[nH]c2c1)c1cccs1	PfG6PD inh 75.6 | PfGluPho conf inactive
COc1ccc(C(=O)Nc2nnc(S(=O)(=O)N(C)Cc3ccccc3)s2)cc1	PfG6PD inh 71.2 | PfGluPho conf inactive
CCCc1cc(C(=O)Nc2cccc([N+](=O)[O-])c2)cs1	PfG6PD inh 81.5 | PfGluPho conf inactive
COc1ccc(NC(=S)N/N=C/c2cccn2Cc2ccc(F)cc2Cl)cc1	none
COc1ccccc1NC(=O)c1ccc2[nH]c(C)c(C)c2c1	PfG6PD inh 81.2 | PfGluPho conf inactive
CC(C)(C)c1ccc(C(=O)Nc2cccc([N+](=O)[O-])c2)cc1	PfG6PD inh 74.0 (no result: A3G deaminase, A3A deaminase) | PfGluPho conf inactive
COc1ccc(-n2c(SCC(=O)Nc3ccccc3-c3ccccc3)nnc2-c2ccccn2)cc1	none (no result: PfG6PD inh, A3G deaminase, Neddyl block, A3A deaminase)
CS(=O)(=O)N(CC(=O)N/N=C/c1cccs1)c1cccc(Cl)c1Cl	PfG6PD inh 64.6 | PfGluPho conf inactive
Cc1cccc(-n2c(=S)[nH]c3sc4c(c3c2=O)CCc2ccccc2-4)c1	PfG6PD inh 66.7 | PfGluPho conf 51.9 | Diaphorase 10uM inactive | Diaph ctr 30uM inactive
CCC[C@@H](/C=C/C(=O)OC(C)(C)C)Sc1ccc(N)cc1	none (no result: PfG6PD inh, A3G deaminase, Neddyl block, A3A deaminase)
Cc1cc(C)c(NC(=O)CNC(=O)[C@@H]2CCCN2C(=O)c2cccs2)c(C)c1	none
COc1ccc(S[C@]2(C(=O)N3CCOCC3)CC(=O)N(c3ccc(Cl)cc3)[C@@H]2c2ccc(OC)cc2)cc1	none (no result: PfG6PD inh, A3G deaminase, Neddyl block, A3A deaminase)
CC(C)C[C@H]1COc2ccc(Cl)cc2S(=O)(=O)N1Cc1cn(Cc2ccc(C(F)(F)F)cc2)nn1	none (no result: PfG6PD inh, A3G deaminase, Neddyl block, A3A deaminase)
COC(=O)[C@]12C[C@H](CC(=O)NCCCN3CCCC3=O)C(=O)N(Cc3ccc4c(c3)OCO4)C1=C[C@H](COCc1ccccc1)O[C@@H]2C	none (no result: PfG6PD inh, A3G deaminase, Neddyl block, A3A deaminase)
COC(=O)[C@]12C[C@H](CC(=O)NCCC(C)C)C(=O)N(Cc3ccc4c(c3)OCO4)C1=C[C@H](C(C)(C)C)O[C@@H]2C	none (no result: PfG6PD inh, A3G deaminase, Neddyl block, A3A deaminase)
C=CCN(CC#Cc1ccc(C(F)(F)F)cc1)Cc1ccc(OC)cc1OC	none (no result: PfG6PD inh, A3G deaminase, Neddyl block, A3A deaminase)
CN(C)c1ccc(NC(=S)c2ccc3ccccc3n2)cc1	PfG6PD inh 66.6 | PfGluPho conf inactive
S=c1[nH]nc(-c2ccco2)n1/N=C/c1cccc(Cl)c1	none
